In PubChem BioAssay AID1159580 (chemical genetic matrix, 2015):
Screen size: about 5,500 compounds; about 2,000 (36%) were called active. Not shown: some 18% with an inconclusive outcome. Rule as the data show it: active = normalized growth mostly below about 0.91 (no sharp cut-off); inconclusive = no clear call, values can overlap the other calls; inactive = mostly above about 0.92. This is one part of the list.

Assay: chemical genetic growth profiling, strain panel (AID 1159580);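 also: tested at 20 µM; growth read once vehicle control cultures reached saturation at 30 °C; 1 = growth at the plate median or of vehicle wells; lower values mean less growth of the strain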
Conditions: growth OD
[1] = S. cerevisiae deletion strains, locus YJR075W, strain HOC1, stronger effect = lower value
[2] = S. cerevisiae deletion strains, locus YMR307W, strain GAS1, stronger effect = lower value
[3] = S. cerevisiae deletion strains, locus YPL055C, strain LGE1, stronger effect = lower value

Measured: normalized growth

OC(CNCCc1cccs1)COc1ccccc1 (stereo unspecified)
inactive: S. cerevisiae deletion strains, locus YAL013W, strain DEP1, stronger effect = lower value 0.995 | S. cerevisiae deletion strains, locus YBR229C, strain ROT2, stronger effect = lower value 0.987 | S. cerevisiae deletion strains, locus YCL061C, strain MRC1, stronger effect = lower value 0.994 | S. cerevisiae deletion strains, locus YDL101C, strain DUN1, stronger effect = lower value 0.999 | S. cerevisiae deletion strains, locus YDL134C, strain PPH21, stronger effect = lower value 0.986 | S. cerevisiae deletion strains, locus YDR150W, strain NUM1, stronger effect = lower value 0.976 | S. cerevisiae deletion strains, locus YEL061C, strain CIN8, stronger effect = lower value 0.998 | S. cerevisiae deletion strains, locus YGR078C, strain PAC10, stronger effect = lower value 0.989 | S. cerevisiae deletion strains, locus YHR030C, strain SLT2, stronger effect = lower value 0.934 | S. cerevisiae deletion strains, locus YHR087W, strain rtc3, stronger effect = lower value 0.998 | S. cerevisiae deletion strains, locus YJR043C, strain POL32, stronger effect = lower value 0.994 | [1] 1.01 | S. cerevisiae deletion strains, locus YKL190W, strain CNB1, stronger effect = lower value 0.982 | S. cerevisiae deletion strains, locus YLR039C, strain RIC1, stronger effect = lower value 0.944 | S. cerevisiae deletion strains, locus YLR058C, strain SHM2 (second series), stronger effect = lower value 0.991 | S. cerevisiae deletion strains, locus YLR085C, strain ARP6, stronger effect = lower value 1.08 | S. cerevisiae deletion strains, locus YLR262C, strain YPT6, stronger effect = lower value 0.831 | S. cerevisiae deletion strains, locus YML094W, strain GIM5, stronger effect = lower value 1.06 | S. cerevisiae deletion strains, locus YMR219W, strain ESC1, stronger effect = lower value 1 | S. cerevisiae deletion strains, locus YMR263W, strain SAP30, stronger effect = lower value 0.99 | [2] 1.13 | S. cerevisiae deletion strains, locus YNL153C, strain GIM3, stronger effect = lower value 0.995 | S. cerevisiae deletion strains, locus YNL298W, strain CLA4 (second series), stronger effect = lower value 0.964 | S. cerevisiae deletion strains, locus YNL322C, strain KRE1, stronger effect = lower value 1 | S. cerevisiae deletion strains, locus YNR030W, strain Alg12, stronger effect = lower value 1 | S. cerevisiae deletion strains, locus YOL006C, strain TOP1, stronger effect = lower value 0.939 | [3] 1.03 | S. cerevisiae deletion strains, locus YPL241C, strain CIN2, stronger effect = lower value 1.02 | S. cerevisiae deletion strains, locus YPR135W, strain CTF4, stronger effect = lower value 0.949 | S. cerevisiae strains, strain wild type, stronger effect = lower value 0.967

N=c1c[n+](N2CCOCC2)[n-]o1
inactive: S. cerevisiae deletion strains, locus YAL040C, strain CLN3, stronger effect = lower value 1 | S. cerevisiae deletion strains, locus YCL061C, strain MRC1 (second series), stronger effect = lower value 1.02 | S. cerevisiae deletion strains, locus YDR363W, strain ESC2, stronger effect = lower value 1.01 | S. cerevisiae deletion strains, locus YER002W, strain NOP16, stronger effect = lower value 1 | [1] 1.01 | [2] 1.01 | S. cerevisiae deletion strains, locus YNL175C, strain NOP13, stronger effect = lower value 1.01 | S. cerevisiae deletion strains, locus YNL197C, strain WHI3, stronger effect = lower value 0.999 | S. cerevisiae deletion strains, locus YNL224C, strain SQS1, stronger effect = lower value 1.02 | S. cerevisiae deletion strains, locus YOR083W, strain WHI5 (second series), stronger effect = lower value 1.01 | [3] 1.02
